Inconclusive results are not listed. Active and inactive are the calls of the source. Rule for the calls, unless noted: active = hit-call score of the fitted dose curve at least 0.9, where 1 is the maximum; inconclusive = response in the unintended direction; inactive = score below 0.9.
Columns and labels:
[1] = biological target: human Peroxisome Proliferator-activated Receptor alpha (PPARa), PPARA (gene 5465) (UniProt Q07869); assay: ATG_PPARa_TRANS: Attagene TRANS-FACTORIAL HepG2 Assay for human Peroxisome Proliferator-activated Receptor alpha (PPARa) (AID 2283001);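 for AC50: potency for gain of reporter signal over DMSO so agonist or activator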
Method in brief: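 Read-out is fluorescence of reporter cDNA fragments resolved by capillary electrophoresis after RT-PCR. Human HepG2 liver cells carried transfected PPARa-Gal4 chimera and GAL4-UAS reporter units, treated 24 h; activity scored as increase over DMSO.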

[2] = biological target: Nuclear receptor subfamily 1 group I member 2 (Homo sapiens) (UniProt O75469); assay: ATG_PXR_TRANS: Attagene TRANS-FACTORIAL HepG2 Assay for human Pregnane X Receptor (PXR) (AID 2283008)
Method in brief: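 HepG2 cells transiently transfected with GAL4-UAS reporter units and PXR-Gal4 chimera, exposed 24 h. Reporter mRNA quantified by RT-PCR, fluorescent labelling, HpaI digestion and capillary electrophoresis; gain of signal vs DMSO.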

[3] = biological target: Retinoic acid receptor RXR-alpha (Homo sapiens) (UniProt P19793); assay: ATG_RXRa_TRANS: Attagene TRANS-FACTORIAL HepG2 Assay for human Retinoid X Receptor alpha (RXRa) (AID 2283012)
Method in brief: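 Transient transfection of human HepG2 with multiple GAL4-UAS reporter constructs; 24 h compound exposure; total RNA isolated, reverse-transcribed, PCR-amplified, 6-FAM labelled, HpaI-cut, resolved by capillary electrophoresis. Positive-direction fit versus DMSO.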

[4] = biological target: human Retinoid X Receptor beta (RXRb), RXRB (gene 6257) (UniProt P28702); assay: ATG_RXRb_TRANS: Attagene TRANS-FACTORIAL HepG2 Assay for human Retinoid X Receptor beta (RXRb) (AID 2283013)
Method in brief: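 Transfect HepG2 with GAL4-UAS multi-reporter constructs (chimeric NR-Gal4, TRANS format); dose compound 24 h; isolate RNA, RT-PCR, FAM primer extension, HpaI digest; quantify by capillary electrophoresis; positive direction vs DMSO.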

[5] = biological target: human Vitamin D Receptor (VDR), VDR (gene 7421) (UniProt P11473); assay: ATG_VDR_TRANS: Attagene TRANS-FACTORIAL HepG2 Assay for human Vitamin D Receptor (VDR) (AID 2283022)
Method in brief: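 RT-PCR/capillary electrophoresis read-out of reporter mRNA induction in transiently transfected HepG2; 24 h dosing; chimeric NR-Gal4 (TRANS format); gain-of-signal fit against DMSO baseline.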

[6] = biological target: human Retinoic Acid Receptor gamma (RARg), RARG (gene 5916) (UniProt P13631); assay: ATG_RARg_TRANS: Attagene TRANS-FACTORIAL HepG2 Assay for human Retinoic Acid Receptor gamma (RARg) (AID 2283009)
Method in brief: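 Transient transfection of HepG2 with multi-reporter constructs, then 24 h chemical treatment. Total RNA isolated, reverse-transcribed, PCR-amplified, fluorescently labelled and resolved by capillary electrophoresis; activity scored as mRNA induction versus DMSO.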

[7] = biological target: human RAR-related Orphan Receptor gamma (RORg), RORC (gene 6097) (UniProt P51449); assay: ATG_RORg_TRANS: Attagene TRANS-FACTORIAL HepG2 Assay for human RAR-related Orphan Receptor gamma (RORg) (AID 2283011)
Method in brief: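 Transient MRTU transfection of HepG2 (TRANS format, exogenous NR-Gal4 chimera). 24 h dosing. Total RNA → oligo(dT) RT → PCR → 6-FAM labelling → HpaI cut → CE. Gain vs DMSO.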

[8] = biological target: human Thyroid Receptor alpha (THRa1), THRA (gene 7067) (UniProt P10827); assay: ATG_THRa1_TRANS: Attagene TRANS-FACTORIAL HepG2 Assay for human Thyroid Receptor alpha (THRa1) (AID 2283014)
Method in brief: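 Transient HepG2 transfection, NR-Gal4 chimera driving GAL4-UAS reporters; 24 h compound exposure; total RNA, oligo(dT) RT, PCR, fluorescent primer extension, capillary electrophoresis. Upward direction vs DMSO control.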

[9] = biological target: human Peroxisome Proliferator-activated Receptor delta (PPARd), PPARD (gene 5467) (UniProt Q03181); assay: ATG_PPARd_TRANS: Attagene TRANS-FACTORIAL HepG2 Assay for human Peroxisome Proliferator-activated Receptor delta (PPARd) (AID 2283002)
Method in brief: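 Read-out is induced reporter mRNA, quantified by RT-PCR with fluorescent labelling and capillary electrophoresis after 24 h dosing. Cells are HepG2 transiently carrying multiple GAL4-UAS reporter units driven by exogenous NR-GAL4 chimeras; DMSO serves as baseline.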

[10] = read-out: Intercellular Adhesion Molecule 1 (ICAM1), ICAM1 (gene 3383); assay: BSK_3C_ICAM1: BioMAP Diversity Plus: 3C Assay for Intercellular Adhesion Molecule 1 (ICAM1) Biomarker Activity (AID 2283003; active = hit-call score of the fitted dose curve at least 0.9, where 1 is the maximum; inactive = score below 0.9); conditions: primary human endothelial cells (HUVEC); actives raise or lower the signal
Method in brief: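 ICAM-1 levels measured by ELISA after HUVEC cultures in the 3C system had been dosed for 24 h. Gain or loss of signal relative to DMSO was fitted in both directions.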

[11] = biological target: human Retinoic Acid Receptor beta (RARb), RARB (gene 5915) (UniProt P10826); assay: ATG_RARb_TRANS: Attagene TRANS-FACTORIAL HepG2 Assay for human Retinoic Acid Receptor beta (AID 2283004)
Method in brief: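 Readout is reporter mRNA induction: RNA reverse-transcribed, PCR-amplified, FAM-labelled, HpaI-cut and resolved by capillary electrophoresis. Transiently transfected HepG2 cells carrying exogenous NR–Gal4 chimeras were dosed for 24 h; activity fitted upward relative to DMSO.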

[12] = biological target: Retinoic acid receptor alpha (Homo sapiens) (UniProt P10276); assay: ATG_RARa_TRANS: Attagene TRANS-FACTORIAL HepG2 Assay for human Retinoic Acid Receptor alpha (RARa) (AID 2283005)
Method in brief: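 Reporter transcripts, measured by RT-PCR with fluorescent labeling and capillary electrophoresis after 24 h dosing, reflect activity of an exogenous human RARa–GAL4 fusion in transiently transfected HepG2. Fitted for increase relative to DMSO.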

[13] = BSK_3C_Proliferation: Cell Proliferation Assessment in the BioMAP Diversity Plus: 3C Assay (AID 2283006; active = hit-call score of the fitted dose curve at least 0.9, where 1 is the maximum; inactive = score below 0.9;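 for AC50: potency may reflect either rise or fall in cell number versus DMSO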); conditions: primary human endothelial cells (HUVEC)
Method in brief: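 Read-out is total protein by SRB absorbance at 560 nm, taken as a proxy for relative cell number. Primary human umbilical vein endothelium cultured below confluence was dosed for 48 h, TCA-fixed and SRB-stained; curves were fitted bidirectionally versus DMSO.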

[14] = biological target: Peroxisome proliferator-activated receptor gamma (Homo sapiens) (UniProt P37231); assay: ATG_PPARg_TRANS: Attagene TRANS-FACTORIAL HepG2 Assay for human Peroxisome Proliferator-activated Receptor-gamma (PPARg) (AID 2283007)
Method in brief: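 HepG2 cells transiently transfected with multiplexed GAL4-UAS reporter units and exogenous chimeric NR-Gal4 proteins; reporter mRNA quantified after 24 h compound exposure by RT-PCR, fluorescent labelling, HpaI digestion and capillary electrophoresis; gain-of-signal fitted versus DMSO baseline.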

[15] = read-out: E-selectin (Homo sapiens) (UniProt P16581); assay: BSK_3C_Eselectin: BioMAP Diversity Plus: 3C Assay for Eselectin Biomarker Activity (AID 2283015; active = hit-call score of the fitted dose curve at least 0.9, where 1 is the maximum; inactive = score below 0.9); conditions: primary human endothelial cells (HUVEC); actives raise or lower the signal
Method in brief: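 HUVEC, 3C stimulation; compound exposure 24 h; E-selectin by ELISA; gain- or loss-of-signal fitted bidirectionally vs DMSO baseline.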

[16] = read-out: Interleukin-1 alpha (IL1a), IL1A (gene 3552); assay: BSK_BE3C_IL1a: BioMAP Diversity Plus: BE3C Assay for Interleukin-1 alpha (IL1a) Biomarker Activity (AID 2283016; active = hit-call score of the fitted dose curve at least 0.9, where 1 is the maximum; inactive = score below 0.9); conditions: primary human bronchial epithelial cells; actives raise or lower the signal
Method in brief: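 BE3C primary human bronchial epithelium; cpd 24 h; IL-1a by ELISA; bidirectional fit vs DMSO; parallel SRB (0.1% SRB, 10% TCA fix, 560 nm) for cytotoxicity.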

[17] = read-out: Monocyte Chemoattractant Protein-1 (MCP1), CCL2 (gene 6347); assay: BSK_4H_MCP1: BioMAP Diversity Plus: 4H Assay for Monocyte Chemoattractant Protein-1 (MCP1) Biomarker Activity (AID 2283018; active = hit-call score of the fitted dose curve at least 0.9, where 1 is the maximum; inactive = score below 0.9); conditions: primary human endothelial cells (HUVEC); actives raise or lower the signal
Method in brief: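 ELISA read-out of MCP-1 from human vascular endothelial primary cells taken at 24 hours after compound exposure. Activity was fitted in both directions relative to DMSO, which served as negative control.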

[18] = read-out: Human Leukocyte Antigen - DR isotype (HLADR), HLA-DRA (gene 3122); assay: BSK_3C_HLADR: BioMAP Diversity Plus: 3C Assay for Human Leukocyte Antigen - DR isotype (HLADR) Biomarker Activity (AID 2283019; active = hit-call score of the fitted dose curve at least 0.9, where 1 is the maximum; inactive = score below 0.9); conditions: primary human endothelial cells (HUVEC); actives raise or lower the signal
Method in brief: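 HUVEC, 3C stimulation, 24 h post-dose; HLA-DR by ELISA; bidirectional curve fit vs DMSO baseline; gain or loss of signal scored.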

[19] = read-out: Interleukin-8 (IL8), CXCL8 (gene 3576); assay: BSK_3C_IL8: BioMAP Diversity Plus: 3C Assay for Interleukin-8 (IL8) Biomarker Activity (AID 2283020; active = hit-call score of the fitted dose curve at least 0.9, where 1 is the maximum; inactive = score below 0.9); conditions: primary human endothelial cells (HUVEC); actives raise or lower the signal
Method in brief: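 ELISA read-out of IL-8 from human umbilical vein endothelium, measured 24 h after chemical dosing. Activity is expressed relative to DMSO negative control, with both increases and decreases fitted.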

[20] = biological target: human RAR-related Orphan Receptor beta (RORb), RORB (gene 6096) (UniProt Q92753); assay: ATG_RORb_TRANS: Attagene TRANS-FACTORIAL HepG2 Assay for human RAR-related Orphan Receptor beta (RORb) (AID 2283010)
Method in brief: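 Readout is reporter-gene mRNA induction, detected as fluorescence after RT-PCR and capillary electrophoresis, fitted for gain of signal against DMSO controls. Transiently transfected HepG2 liver cells carrying GAL4-UAS reporter constructs were treated for 24 hours.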

Measured: AC50

Sequence of human Peroxisome Proliferator-activated Receptor delta (PPARd), PPARD (gene 5467) (Q03181 whole entry, looked up, the tested form may be a part): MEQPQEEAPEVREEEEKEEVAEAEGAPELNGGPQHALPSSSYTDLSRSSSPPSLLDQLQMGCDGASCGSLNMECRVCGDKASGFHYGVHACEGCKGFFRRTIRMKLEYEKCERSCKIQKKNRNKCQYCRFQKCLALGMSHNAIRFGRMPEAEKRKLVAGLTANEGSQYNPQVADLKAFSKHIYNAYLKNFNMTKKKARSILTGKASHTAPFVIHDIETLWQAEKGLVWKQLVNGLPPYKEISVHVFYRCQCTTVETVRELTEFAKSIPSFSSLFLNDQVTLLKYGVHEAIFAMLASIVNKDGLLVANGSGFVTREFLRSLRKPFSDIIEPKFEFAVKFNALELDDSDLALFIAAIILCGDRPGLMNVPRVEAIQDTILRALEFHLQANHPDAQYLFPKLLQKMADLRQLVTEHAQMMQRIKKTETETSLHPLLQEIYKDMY
Sequence of E-selectin (Homo sapiens) (P16581 whole entry, looked up): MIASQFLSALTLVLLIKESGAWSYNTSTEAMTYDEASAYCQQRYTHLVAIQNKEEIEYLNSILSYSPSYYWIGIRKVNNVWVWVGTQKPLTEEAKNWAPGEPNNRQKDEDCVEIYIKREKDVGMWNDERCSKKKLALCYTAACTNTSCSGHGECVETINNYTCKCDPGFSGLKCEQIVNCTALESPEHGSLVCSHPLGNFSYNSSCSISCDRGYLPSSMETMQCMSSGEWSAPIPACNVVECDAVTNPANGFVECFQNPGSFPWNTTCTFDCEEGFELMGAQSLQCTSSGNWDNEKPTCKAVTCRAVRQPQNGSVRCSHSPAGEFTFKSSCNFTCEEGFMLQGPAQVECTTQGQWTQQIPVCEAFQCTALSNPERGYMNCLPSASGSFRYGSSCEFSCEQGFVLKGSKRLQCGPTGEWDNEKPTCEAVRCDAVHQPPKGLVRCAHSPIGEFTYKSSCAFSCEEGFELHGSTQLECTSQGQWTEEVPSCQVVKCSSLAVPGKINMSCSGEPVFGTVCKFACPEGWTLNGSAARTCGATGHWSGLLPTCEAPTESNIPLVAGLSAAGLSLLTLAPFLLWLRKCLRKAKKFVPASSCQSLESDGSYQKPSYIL
Sequence of Nuclear receptor subfamily 1 group I member 2 (Homo sapiens) (O75469 whole entry, looked up, the tested form may be a part): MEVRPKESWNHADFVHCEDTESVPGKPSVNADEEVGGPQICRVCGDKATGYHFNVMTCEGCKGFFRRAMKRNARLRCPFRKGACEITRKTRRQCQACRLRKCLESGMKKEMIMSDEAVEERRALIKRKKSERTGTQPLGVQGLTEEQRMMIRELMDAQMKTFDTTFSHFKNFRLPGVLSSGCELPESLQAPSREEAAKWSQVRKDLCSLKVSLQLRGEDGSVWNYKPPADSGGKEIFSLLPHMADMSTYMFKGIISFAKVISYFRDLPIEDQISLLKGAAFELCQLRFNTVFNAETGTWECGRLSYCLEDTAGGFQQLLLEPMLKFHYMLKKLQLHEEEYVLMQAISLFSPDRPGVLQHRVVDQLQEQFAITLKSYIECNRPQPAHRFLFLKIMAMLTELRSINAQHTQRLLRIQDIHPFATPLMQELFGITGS
Sequence of human Retinoic Acid Receptor beta (RARb), RARB (gene 5915) (P10826 whole entry, looked up, the tested form may be a part): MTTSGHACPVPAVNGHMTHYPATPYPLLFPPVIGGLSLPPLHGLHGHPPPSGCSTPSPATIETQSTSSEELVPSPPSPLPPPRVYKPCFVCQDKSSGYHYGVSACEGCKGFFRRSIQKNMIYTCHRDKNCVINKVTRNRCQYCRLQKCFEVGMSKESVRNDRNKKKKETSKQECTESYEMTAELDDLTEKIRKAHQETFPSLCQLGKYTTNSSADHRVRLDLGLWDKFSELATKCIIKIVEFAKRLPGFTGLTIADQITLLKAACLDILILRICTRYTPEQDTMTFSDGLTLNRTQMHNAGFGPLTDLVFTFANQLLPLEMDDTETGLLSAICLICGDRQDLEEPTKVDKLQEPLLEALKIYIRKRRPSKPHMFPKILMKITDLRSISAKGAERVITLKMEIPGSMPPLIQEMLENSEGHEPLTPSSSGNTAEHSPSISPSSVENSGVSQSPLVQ
Sequence of human Vitamin D Receptor (VDR), VDR (gene 7421) (P11473 whole entry, looked up, the tested form may be a part): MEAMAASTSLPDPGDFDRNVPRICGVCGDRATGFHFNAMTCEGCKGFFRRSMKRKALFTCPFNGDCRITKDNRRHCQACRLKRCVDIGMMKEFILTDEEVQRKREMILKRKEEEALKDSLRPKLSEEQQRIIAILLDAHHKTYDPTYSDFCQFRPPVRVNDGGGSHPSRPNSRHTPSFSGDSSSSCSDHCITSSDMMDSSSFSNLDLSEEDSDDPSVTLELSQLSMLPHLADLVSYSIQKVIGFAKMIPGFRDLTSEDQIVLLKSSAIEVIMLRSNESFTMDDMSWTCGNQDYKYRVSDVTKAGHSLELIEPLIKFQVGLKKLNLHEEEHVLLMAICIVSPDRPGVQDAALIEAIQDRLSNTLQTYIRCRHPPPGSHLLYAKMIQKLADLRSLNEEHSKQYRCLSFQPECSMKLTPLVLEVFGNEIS
Sequence of human Peroxisome Proliferator-activated Receptor alpha (PPARa), PPARA (gene 5465) (Q07869 whole entry, looked up, the tested form may be a part): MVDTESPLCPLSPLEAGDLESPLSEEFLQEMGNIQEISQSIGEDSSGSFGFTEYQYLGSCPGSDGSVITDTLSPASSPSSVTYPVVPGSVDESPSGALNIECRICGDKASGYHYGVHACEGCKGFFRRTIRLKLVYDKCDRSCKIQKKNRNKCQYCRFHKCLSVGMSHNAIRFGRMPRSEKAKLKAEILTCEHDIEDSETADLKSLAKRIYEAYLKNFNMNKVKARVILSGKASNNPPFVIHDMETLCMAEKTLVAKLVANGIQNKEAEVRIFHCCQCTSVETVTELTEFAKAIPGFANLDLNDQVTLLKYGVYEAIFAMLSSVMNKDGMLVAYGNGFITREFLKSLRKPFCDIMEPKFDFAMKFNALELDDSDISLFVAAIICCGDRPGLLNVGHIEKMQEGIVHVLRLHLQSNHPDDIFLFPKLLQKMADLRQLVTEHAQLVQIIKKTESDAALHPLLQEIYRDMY
Sequence of Retinoic acid receptor RXR-alpha (Homo sapiens) (P19793 whole entry, looked up, the tested form may be a part): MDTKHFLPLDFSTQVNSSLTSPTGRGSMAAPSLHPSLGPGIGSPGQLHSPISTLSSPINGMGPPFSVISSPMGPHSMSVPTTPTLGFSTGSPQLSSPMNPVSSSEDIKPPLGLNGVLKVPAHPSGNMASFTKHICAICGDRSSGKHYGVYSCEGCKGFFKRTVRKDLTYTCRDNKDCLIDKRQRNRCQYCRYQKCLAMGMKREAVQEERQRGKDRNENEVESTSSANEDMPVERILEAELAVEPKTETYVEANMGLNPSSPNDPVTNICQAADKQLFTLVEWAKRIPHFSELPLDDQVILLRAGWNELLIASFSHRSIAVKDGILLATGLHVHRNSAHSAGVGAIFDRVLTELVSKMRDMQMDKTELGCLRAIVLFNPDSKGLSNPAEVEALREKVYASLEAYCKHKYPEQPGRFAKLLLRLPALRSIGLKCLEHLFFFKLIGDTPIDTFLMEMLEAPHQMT
Sequence of Peroxisome proliferator-activated receptor gamma (Homo sapiens) (P37231 whole entry, looked up, the tested form may be a part): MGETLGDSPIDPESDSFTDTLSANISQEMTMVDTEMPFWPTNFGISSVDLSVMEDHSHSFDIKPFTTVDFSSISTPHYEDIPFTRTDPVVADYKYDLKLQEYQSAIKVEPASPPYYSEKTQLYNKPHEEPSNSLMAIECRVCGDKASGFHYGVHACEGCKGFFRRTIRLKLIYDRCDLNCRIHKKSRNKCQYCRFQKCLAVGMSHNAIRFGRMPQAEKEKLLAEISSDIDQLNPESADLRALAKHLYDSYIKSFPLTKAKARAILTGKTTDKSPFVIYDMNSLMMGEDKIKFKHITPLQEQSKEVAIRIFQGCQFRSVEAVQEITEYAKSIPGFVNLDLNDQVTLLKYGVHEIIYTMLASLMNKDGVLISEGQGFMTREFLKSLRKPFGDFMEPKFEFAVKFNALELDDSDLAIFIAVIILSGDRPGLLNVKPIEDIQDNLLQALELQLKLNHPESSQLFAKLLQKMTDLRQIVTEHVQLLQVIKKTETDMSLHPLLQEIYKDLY
Sequence of human Thyroid Receptor alpha (THRa1), THRA (gene 7067) (P10827 whole entry, looked up, the tested form may be a part): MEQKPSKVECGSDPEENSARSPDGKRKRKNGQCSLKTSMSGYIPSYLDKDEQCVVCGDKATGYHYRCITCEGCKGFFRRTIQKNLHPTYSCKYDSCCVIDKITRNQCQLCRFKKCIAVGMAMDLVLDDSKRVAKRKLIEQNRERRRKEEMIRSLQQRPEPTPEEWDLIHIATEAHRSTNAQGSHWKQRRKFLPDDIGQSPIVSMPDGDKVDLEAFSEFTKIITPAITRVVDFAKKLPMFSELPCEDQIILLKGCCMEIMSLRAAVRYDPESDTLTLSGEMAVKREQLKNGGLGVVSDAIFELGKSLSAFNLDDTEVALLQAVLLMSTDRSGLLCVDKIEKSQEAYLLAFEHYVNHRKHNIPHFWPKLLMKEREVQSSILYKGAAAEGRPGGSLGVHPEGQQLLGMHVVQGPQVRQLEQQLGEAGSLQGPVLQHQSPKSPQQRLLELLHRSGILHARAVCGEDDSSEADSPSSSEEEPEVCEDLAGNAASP
Sequence of human RAR-related Orphan Receptor gamma (RORg), RORC (gene 6097) (P51449 whole entry, looked up, the tested form may be a part): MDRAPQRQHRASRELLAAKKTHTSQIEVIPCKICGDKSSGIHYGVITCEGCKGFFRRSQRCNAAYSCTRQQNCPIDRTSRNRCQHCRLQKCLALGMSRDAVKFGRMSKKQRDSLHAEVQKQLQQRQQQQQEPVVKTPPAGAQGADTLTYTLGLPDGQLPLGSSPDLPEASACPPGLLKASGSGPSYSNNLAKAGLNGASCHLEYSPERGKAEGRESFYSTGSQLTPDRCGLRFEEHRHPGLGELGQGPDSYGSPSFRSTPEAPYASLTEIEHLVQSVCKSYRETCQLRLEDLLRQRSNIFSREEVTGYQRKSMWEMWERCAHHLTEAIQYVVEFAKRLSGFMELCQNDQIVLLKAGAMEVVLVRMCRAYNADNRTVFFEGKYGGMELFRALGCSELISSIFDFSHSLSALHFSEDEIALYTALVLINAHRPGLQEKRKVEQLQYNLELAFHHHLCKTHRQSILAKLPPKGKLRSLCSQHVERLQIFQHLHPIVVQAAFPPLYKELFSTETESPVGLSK

C=C(C)C(=O)OCCOc1ccccc1
inactive: [1] | [2] | [4] | [5]
active: [3] 26.5 µM

C1=CCCC1
inactive: [1] | [2] | [6] | [7] | [3] | [4] | [8] | [5]

CCOc1nc(F)cc2nc(S(=O)(=O)Nc3c(Cl)cccc3C(=O)OC)nn12
active: [14] 46.2 µM | [2] 7.06 µM
not listed: [1] | [4] | [20]
inactive: all other assays above

CCO[Si](C)(OCC)OCC
inactive: [9] | [10] | [13] | [2] | [20] | [15] | [16] | [17] | [18] | [19]

CCOc1ccc(N)c([N+](=O)[O-])c1
inactive: [1] | [2] | [3] | [8] | [5]

O=S(=O)(O)CC(O)CCl (stereo not drawn)
inactive: [1] | [2] | [5]
active: [14] 26.4 µM

CCC(C)(C)C1CCCCC1OC(C)=O (stereo not drawn)
active: [4] 74.1 µM
inactive: [9] | [11] | [14] | [2] | [6] | [3] | [5]

O=C(O)c1cc2ccccc2nc1C(=O)O
inactive: [1] | [14] | [2] | [4] | [5]

CCOC(=O)c1ccc(N(C)C)cc1
active: [2] 27.5 µM
inactive: [1] | [7] | [4] | [5]

CCCCC/C=C\C/C=C\CCCCCCCC(=O)OC
inactive: [7] | [3] | [17] | [19]
active: [9] 100 µM | [10] 32.7 µM | [13] 27.1 µM | [14] 4.68 µM | [2] 47.6 µM | [15] 29.6 µM | [16] 20 µM | [18] 28.7 µM

Cc1cc(O)c(Cl)c(C)c1Cl
inactive: [1] | [4]
active: [2] 26.4 µM

CCCCCCCCCCOS(=O)(=O)O
inactive: [2] | [3] | [4] | [5]
active: [1] 27.6 µM

C=C(C)C(=O)OCCO
inactive: [1] | [2] | [6] | [20] | [7] | [5]

OCCNCc1ccccc1
inactive: [1] | [20] | [7] | [3]

OC1CCCCCCCCCCC1
active: [2] 8.87 µM
inactive: [9] | [11] | [14] | [6] | [3]
